# In PubChem BioAssay (NCI):
# About 83,000 compounds went through this panel and 20% of them were active in at least one assay; those are over-represented in the sample as a whole.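 A percent growth of 40 corresponds to 60% growth inhibition; 0 means no net growth; -100 means all cells died. Active threshold: below 10.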 A number with no mark means an inactive call.
# System: TK-10 renal
# Experiment: NCI-60 one-dose screen, 48 h (100 = growth as untreated, 0 = no growth, -100 = all killed)
# Conditions: 10 µM unless noted
row,Structure (SMILES),growth
1,N#Cc1c(-c2ccc(Cl)cc2)nc(SCC(=O)NC2=NN=C(c3ccccc3)CS2)[nH]c1=O,119%
2,Cc1cc2c(O)c(-c3cccc(Cl)c3)c3sc(=O)oc3c2cc1C,122%
3,CC1=C(CCC(C)N(C)Cc2ccc(OCCCN3CCCC3)cc2)C(C)(C)CCC1 (centres undefined),49.9%
4,N#Cc1cccc(-c2c(-c3ccc4ccccc4c3)oc3ccccc3c2=O)c1,73.1%
5,Cc1nc2sc(C(=O)Nc3ccccc3)c(N)c2cc1C(=O)c1ccccc1,54.7%
6,O=C(O)CNC1=C(Cl)C(=O)c2ccccc2C1=O,110%
7,CCCCCC(=O)OCC(=O)O[C@@H]1C[C@]2(C(C)C)O[C@@]1(C)[C@@H]1CC[C@@H](C)[C@H]1[C@@H]2OC(=O)/C=C/c1ccccc1,134%
8,CN1C(=O)/C(=C/c2ccc(C(=O)Nc3ncc(Cc4ccc(Cl)cc4)s3)cc2)SC1=S,57.7%
9,C#CCOc1ccc2ncnc(Nc3cccc(NC(=O)C=C)c3)c2c1,45.2%
10,CN(CCOc1ccc(C#N)cc1)CCOc1ccc(C#N)cc1,94.3%
11,CCOC(=O)c1c(NC(=O)c2ccc(C(C)C)cc2)sc2c(CN(C)C)c(O)ccc12,107%
12,COC(=O)c1c2c(c[n+]([O-])c1C)C(=O)C(NCc1ccccc1)=CC2=O,39%
13,Nc1ncnc2c1N=C(c1ccc3c(c1)OCO3)CC(c1ccc([N+](=O)[O-])cc1)N2 (centres undefined),112%
14,N#C/C(=C/c1ccc([N+](=O)[O-])cc1)n1nnc2cc(F)c(F)cc21,24.5%
